About 840 (25%) of roughly 3,400 compounds were called active. About 11% were inconclusive and are not listed. Only a sample is shown. Measured potencies and affinities stand elsewhere. Values without a mark were called inactive.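 The calls were made as follows: active = fitted half-maximal concentration of signal decrease at or below twice the sample's top tested concentration; inconclusive = flat curve between -70 and -30 percent, or poor fit; inactive = flat within 30 percent, signal rise, or potency above limit.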
Experiment: T. gondii growth inhibition with IFN-gamma, dose response, cell-based, ME49Luc, HeLa, luciferase, 72 h (AID 1259418)
Details: T. gondii ME49Luc in IFN-y HeLa, hits give low values, -100% = high-dose IFN-γ control wells; at 19.5 µM unless noted
With `Cc1oc(-c2cccc(Cl)c2)nc1Cn1nnc(-c2nc(-c3ccccc3)no2)c1C` the max activity was 25.3%.
In the case of `CCCCNc1nc(-c2ccc(Cl)cc2)nc2ccccc12`, the max activity is reported as 12.4% [at 0.68 µM].
`COc1ccc(-c2nc(NCC3CCN(Cc4ccccc4Cl)CC3)c3ccccc3n2)cc1` showed a max activity of -15.1% [at 10 µM].
With `CC(C)CCNc1nc(-c2ccc(Cl)cc2)nc2ccccc12` the max activity was -13.6% [at 0.35 µM].
With `COc1ccc(-c2nc(NCCN3CCC(C)CC3)c3ccccc3n2)cc1` the max activity was 14.8%.
Work on `COc1ccc2[nH]cc(CCNC(=O)c3cc(-c4ccccn4)nc4ccccc34)c2c1` yielded a max activity of -12.8% [at 5 µM].
With `Cc1ccc(-c2coc(-c3ccc(NS(=O)(=O)c4ccc(Cl)cc4)cc3)n2)cc1C` the max activity was 40.5% [at 2.6 µM].
In the case of `Cc1ccc(NC(=O)COc2nc(C)nc3ccccc23)c(Cl)c1`, the max activity is reported as 15.5% [at 0.68 µM].
With `COc1cc(OC)cc(-c2noc(-c3nnn(Cc4nc(-c5cccc(C)c5)oc4C)c3C)n2)c1` the max activity was -7.99% [at 0.16 µM].
With `Cc1ccc(NC(=O)Nc2ccc(-c3nc(-c4ccc(C)cc4)co3)cc2)cc1` the max activity was 24% [at 5 µM].
In the case of `CCc1cccc(-n2nnc(C(=O)N3CCC(N4CCCCC4)CC3)c2-c2cccnc2)c1`, the max activity is reported as 25.9% [at 0.68 µM].
Compound `COCC(=O)N1CCC2(CC1)CC1(CCN(CC(C)C)CC1)C(=O)N2C` has a max activity of 34.4%.
Compound `O=C1CC(c2ccncc2)C2(CCN(Cc3nccs3)CC2)N1` (centres undefined) has a max activity of 22.8%.
`CCS(=O)(=O)N1CC[C@H]2[C@@H]1CCN2Cc1cnn(C)c1` showed a max activity of 27.1%.
`COc1ccc(-c2nc(Nc3cc(Cl)c(OC)cc3OC)c3ccccc3n2)cc1` gave a max activity of 18.3%.
With `COc1ccc(-c2nc(Nc3ccc(OC)c(Cl)c3)c3ccccc3n2)cc1` the max activity was 16.4% [at 2.6 µM].
Work on `Cc1ccc(S(=O)(=O)N2CCC3(CC2)OC(C(=O)N(C)C)Cn2ccnc23)cc1` (centres undefined) yielded a max activity of 40.3%.
With `COc1ccccc1NC(=O)N1C[C@@H]2N[C@H](C1)C2c1ccc(/C=C/c2ccccc2)cc1` (some centres undefined) the max activity was -98%.
With `N#Cc1ccc(-c2ccc([C@@H]3[C@H]4CNC[C@@H]3N4Cc3ccc4c(c3)OCO4)cc2)cc1` the max activity was 28.6% [at 10 µM].
Compound `O=C(Nc1ccccc1F)N1C[C@@H]2N[C@H](C1)C2c1ccc(/C=C/c2ccccc2)cc1` (some centres undefined) has a max activity of 85.7% [at 1.2 µM].
`O=C(C1CC1)N1C[C@@H]2N[C@H](C1)C2c1ccc(/C=C/c2ccccc2)cc1` (some centres undefined) showed a max activity of 92.7% [at 0.08 µM].
`N#Cc1cccc(-c2ccc(C3[C@@H]4CN(C(=O)c5ccc6c(c5)OCO6)C[C@H]3N4)cc2)c1` (some centres undefined) gave a max activity of 17.9%.
`O=C(CN1CCOCC1)N1C[C@@H]2N[C@H](C1)C2c1ccc(/C=C/c2ccccc2)cc1` (some centres undefined) gave a max activity of 41.5% [at 10 µM].
In the case of `O=C(Nc1ccc2c(c1)OCO2)N1C[C@@H]2N[C@H](C1)C2c1ccc(C=Cc2ccccc2)cc1` (some centres undefined), the max activity is reported as 116% [at 1.2 µM].
For `Cc1cccc(N2CCN(C(=O)c3ccc(-c4csc(C5CC5)n4)cc3)CC2C)c1` (centres undefined), the max activity was 40.1%.
For `CCN1C(=O)CCc2cc(NC(=O)c3ccc(Br)o3)ccc21`, the max activity was 15.9% [at 10 µM].
`Cc1ccc(-c2coc(-c3ccc(NC(=O)Nc4ccccc4Br)cc3)n2)cc1` showed a max activity of -10.7% [at 10 µM].
`CCc1ccccc1NC(=O)CN1CCC2(CC1)N=C(c1cccc(Cl)c1)C(=O)N2` gave a max activity of 9.92%.
`Cn1c(=O)c(C(=O)NCc2ccccc2Cl)cc2cccnc21` gave a max activity of 196%.
Work on `Cc1ccccc1N(Cc1nc(-c2ccc(OC(C)C)cc2)oc1C)S(=O)(=O)c1cccs1` yielded a max activity of 4.55%.
For `CCOc1ccc(-c2nc(CN(c3ccccc3C)S(=O)(=O)c3cccs3)c(C)o2)cc1OC`, the max activity was -13.1% [at 0.16 µM].
For `CCOc1ccc(-c2nc(CN(c3ccccc3OCC)S(=O)(=O)c3cccs3)c(C)o2)cc1`, the max activity was 6.64%.
With `Cc1ccccc1N(Cc1nc(-c2cccc(Cl)c2)oc1C)S(=O)(=O)c1cccs1` the max activity was -9.43% [at 5 µM].
With `CCOC(=O)CSC1=Nc2ccccc2C2=NC(CC(=O)NCc3ccco3)C(=O)N12` (centres undefined) the max activity was 21.4% [at 1.35 µM].
`COc1ccc(C(=O)Nc2ccc(-c3nc(-c4cc(C)ccc4C)co3)cc2)cc1` showed a max activity of 9.17%.
In the case of `COc1ccccc1C(=O)N1CCC2(CC1)Nc1ccc(C)c(C)c1-n1cccc12`, the max activity is reported as -7.27% [at 1.35 µM].
`CN1CCC(N2CCN(c3ncccc3-c3nnc(-c4ccc(Cl)cc4)o3)CC2)CC1` gave a max activity of 4.69%.
With `Cc1ccc(NC(=O)Nc2ccc(-c3nc(-c4ccccc4)co3)cc2)cc1Cl` the max activity was 9.34%.
Compound `CCOc1ccc(NC(=O)COc2nc(C)nc3ccccc23)cc1` has a max activity of 30.4% [at 10 µM].
`Cc1ccc2c(c1C)-n1cccc1C1(CCN(C(=O)COc3ccc(F)cc3)CC1)N2` showed a max activity of -9.55% [at 0.16 µM].
`Cc1ccc(-c2coc(-c3ccc(NC(=O)CC4CCCCC4)cc3)n2)cc1` gave a max activity of -15.2%.
In the case of `CCOc1ccccc1N(Cc1nc(-c2cccc(Cl)c2)oc1C)S(=O)(=O)c1cccs1`, the max activity is reported as 6.9%.
In the case of `CCOc1ccccc1N(Cc1nc(-c2cccc(C)c2)oc1C)S(=O)(=O)c1cccs1`, the max activity is reported as 10.6%.
Compound `COc1ccccc1N(Cc1nc(-c2ccc(OC(C)C)cc2)oc1C)S(=O)(=O)c1cccs1` has a max activity of -8.76% [at 0.35 µM].
`COc1ccccc1N(Cc1nc(-c2ccccc2)oc1C)S(=O)(=O)c1cccs1` gave a max activity of -5.51% [at 0.68 µM].
`O=C(O)CN1C[C@H]2c3ccccc3C(OCC3CC3)[C@@H]2C1` (some centres undefined) showed a max activity of 42.3%.
Compound `CCc1ccc2c(c1)cc(S(=O)(=O)c1ccccc1)c(=O)n2CC(=O)NC1CCCC1` has a max activity of 14.3% [at 0.16 µM].
For `COc1ccc(-c2nc(Nc3ccc(C)c(F)c3)c3ccccc3n2)cc1`, the max activity was 17.7% [at 2.6 µM].
In the case of `O=C(Cn1cccc1-c1nc(-c2ccccc2)cs1)N1CCC2(CC1)OCCO2`, the max activity is reported as -15.4% [at 2.6 µM].
For `COc1ccccc1N(Cc1nc(-c2ccccc2)oc1C)S(=O)(=O)c1ccccc1C`, the max activity was 9.45% [at 5 µM].
Compound `Cc1csc([C@H]2C[C@H]3CCN(C(=O)c4cnccn4)C[C@@H]3O2)n1` has a max activity of 48.1%.
`COc1ccc(-c2nc(C)c(-c3ccc(SCc4ccc(C(F)(F)F)cc4)nn3)s2)cc1` showed a max activity of 8.72% [at 2.6 µM].
Compound `CCCCC(=O)N1CCC2(CC1)Nc1cc(OC)ccc1-n1cccc12` has a max activity of 14.1% [at 2.6 µM].
`Cc1ccc(-c2nc(CN3CCN(C(=O)Nc4ccccc4Cl)CC3)c(C)o2)cc1` showed a max activity of 16.4% [at 2.6 µM].
Compound `O=C(CC1N=C2c3ccccc3N=C(SCc3ccccc3Cl)N2C1=O)NCc1ccccc1` (centres undefined) has a max activity of 12.8% [at 2.6 µM].
Work on `CCOC(=O)CSC1=Nc2ccccc2C2=NC(CC(=O)NCCc3ccccc3)C(=O)N12` (centres undefined) yielded a max activity of 64.6%.
`O=C(CC1N=C2c3ccccc3N=C(SCc3ccccc3Cl)N2C1=O)NCc1ccc(F)cc1` (centres undefined) showed a max activity of -7.22% [at 0.16 µM].
`O=C(CC1N=C2c3ccccc3N=C(SCc3cccc(Cl)c3)N2C1=O)NCc1ccc2c(c1)OCO2` (centres undefined) showed a max activity of 19.4% [at 10 µM].
In the case of `O=C(CC1N=C2c3ccccc3N=C(SCc3cccc(Cl)c3)N2C1=O)NCc1ccc(F)cc1` (centres undefined), the max activity is reported as 30.2%.
Compound `O=C(CC1N=C2c3ccccc3N=C(SCc3ccc(Cl)cc3)N2C1=O)NCc1ccc(F)cc1` (centres undefined) has a max activity of 15%.
`COc1ccccc1-c1nc(Cn2nnc(-c3nc(-c4ccc(Cl)cc4)no3)c2C)c(C)o1` gave a max activity of 9.29%.
For `COc1ccc(C(=O)Nc2ccc(-c3nc(-c4ccc(C)cc4)co3)cc2)cc1OC`, the max activity was 61.6% [at 10 µM].
With `COC(=O)c1ccc(NC(=O)Nc2ccc(-c3nc(-c4ccc(C)cc4C)co3)cc2)cc1` the max activity was 12.9% [at 0.68 µM].
With `CN(C)c1cccc(C(=O)N2CSC[C@@H]2C(=O)NCCc2csc(-c3ccccc3)n2)c1` the max activity was 9.09% [at 0.16 µM].
`CCOC(=O)c1ccc(NC(=O)CN2CCC3(CC2)N=C(c2ccccc2)C(=O)N3)cc1` showed a max activity of 23.6%.
Compound `COc1ccc(-c2nc(CN(c3ccc(OC)cc3)S(=O)(=O)c3ccccc3C)c(C)o2)cc1` has a max activity of 2.45%.
`Cc1oc(-c2ccccc2)nc1Cn1nnc(-c2nc(-c3ccc(OC(C)C)cc3)no2)c1C` showed a max activity of -7.48% [at 5 µM].
For `CCc1nc(OCC(=O)Nc2ccccc2Br)c2ccccc2n1`, the max activity was 18.5% [at 0.68 µM].
`O=C(NCCc1csc(-c2ccccc2)n1)[C@H]1CSCN1S(=O)(=O)c1ccccc1F` showed a max activity of 11.9% [at 0.16 µM].
With `O=C(Nc1ccccc1)[C@@H]1[C@@H](CO)[C@@H]2Cn3c(ccc(C4=CCCCC4)c3=O)[C@@H]2N1Cc1cocn1` the max activity was 31.9%.
Work on `Cc1cccc(-c2noc(-c3nnn(Cc4nc(-c5cccc(C)c5)oc4C)c3C)n2)c1` yielded a max activity of 17.9%.
`Cc1ccc(-c2coc(-c3ccc(NC(=O)NCCc4ccccc4)cc3)n2)c(C)c1` showed a max activity of 27.7% [at 0.35 µM].
Compound `Cc1ccc(NC(=O)CN2CCC3(CC2)N=C(c2cccc(F)c2)C(=O)N3)cc1C` has a max activity of -21.1%.
In the case of `CCOc1ccc(NC(=O)N2CCN(Cc3nc(-c4ccccc4C)oc3C)CC2)cc1`, the max activity is reported as -9.52%.

Reference: PubChem BioAssay AID1259418 (Broad Institute, 2018)
